Results published in PubChem BioAssay (Tox21).
Where “and” joins values, the source holds several entries; their conditions need not be identical. Identical values can stand only once. Inconclusive results are not listed. Entries that show only a call come without a potency. Where a structure was tested more than once in an assay, its records may differ in their call. Calls of active or inactive are those of the source. Unless noted, calls follow the shape of the dose curve; as a rule, active = well fitted curve in the direction sought with a large enough effect in the repeat runs; inconclusive = weak or mixed curves; inactive = no such curve, though single readings can be large; an effect the other way counts as inactive or inconclusive.

Legend:
[1] = qHTS assay to identify small molecule antagonists of the glucocorticoid receptor (GR) signaling pathway - cell viability counter screen (AID 720693); also: nearly all actives have a fitted effect of over 55% in size; also: potency is read from the fitted curve at half-maximal effect
[2] = qHTS assay for identifying genotoxic compounds that show differential cytotoxicity against isogenic chicken DT40 cell lines with known DNA damage response pathways - wild type cell line (AID 743012); also: nearly all actives have a fitted effect of over 60% in size; also: potency is read from the fitted curve at half-maximal effect
Summary of the method: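 CellTiter-Glo luminescence readout of viability in wild type DT40 cells after 40 h compound exposure at 37 C/5% CO2; 300 cells/well; reagent incubated 30 min at room temperature before reading.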

[3] = qHTS assay for identifying genotoxic compounds that show differential cytotoxicity against isogenic chicken DT40 cell lines with known DNA damage response pathways - Rev3 mutant cell line (AID 743014); also: nearly all actives have a fitted effect of over 55% in size; also: potency is read from the fitted curve at half-maximal effect
[4] = qHTS assay for identifying genotoxic compounds that show differential cytotoxicity against isogenic chicken DT40 cell lines with known DNA damage response pathways - Rad54/Ku70 mutant cell line (AID 743015); also: nearly all actives have a fitted effect of over 60% in size; also: potency is read from the fitted curve at half-maximal effect
[5] = qHTS assay to identify small molecule antagonists of the androgen receptor (AR) signaling pathway - cell viability counter screen (AID 743033; also: nearly all actives have a fitted effect of over 45% in size; also: potency is read from the fitted curve at half-maximal effect)
[6] = qHTS assay to identify small molecule antagonists of the androgen receptor (AR) signaling pathway using the MDA cell line - cell viability counter screen (AID 743041; also: nearly all actives have a fitted effect of over 45% in size)
Summary of the method: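 Cytotoxicity counter screen: MDA-kb2 AR-luc cells, compound + R1881, 16 h, 37C, 0% CO2; CellTiter-Fluor added at 15.5 h, fluorescence read after 30 min.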

[7] = qHTS assay to identify small molecule antagonists of the thyroid receptor (TR) signaling pathway - cell viability counter screen (AID 743064); also: nearly all actives have a fitted effect of over 50% in size; also: potency is read from the fitted curve at half-maximal effect
Summary of the method: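 Same-well viability check: GH3.TRE-Luc cells stimulated with 1 nM T3 alongside test compound for 23.5 h, followed by CellTiter-Fluor fluorescence.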

[8] = qHTS assay to identify small molecule antagonists of the thyroid receptor (TR) signaling pathway (AID 743065); also: nearly all actives have a fitted effect of over 55% in size; also: potency is read from the fitted curve at half-maximal effect
Summary of the method: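 GH3.TRE-Luc rat pituitary cells (two TREs driving luciferase) were dosed with compound, then stimulated with 1 nM T3 (final) for 23.5 h at 37 C. ONE-Glo luminescence was the read-out, with CellTiter-Fluor fluorescence as the cytotoxicity counter-screen.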

[9] = test system: thyroid hormone receptor (rat, GH3 cells); assay: qHTS assay to identify small molecule agonists of the thyroid receptor (TR) signaling pathway (AID 743066; calls by dose curve)
[10] = target: Estrogen receptor (Homo sapiens) (UniProt P03372); assay: qHTS assay to identify small molecule antagonists of the estrogen receptor alpha (ER-alpha) signaling pathway (AID 743069; active = well fitted curve in the direction sought with a large enough effect in the signal ratio in the repeat runs, not every such curve was filed as active; the % refers to the signal ratio)
Chain of Estrogen receptor (Homo sapiens) (P03372 whole entry, looked up): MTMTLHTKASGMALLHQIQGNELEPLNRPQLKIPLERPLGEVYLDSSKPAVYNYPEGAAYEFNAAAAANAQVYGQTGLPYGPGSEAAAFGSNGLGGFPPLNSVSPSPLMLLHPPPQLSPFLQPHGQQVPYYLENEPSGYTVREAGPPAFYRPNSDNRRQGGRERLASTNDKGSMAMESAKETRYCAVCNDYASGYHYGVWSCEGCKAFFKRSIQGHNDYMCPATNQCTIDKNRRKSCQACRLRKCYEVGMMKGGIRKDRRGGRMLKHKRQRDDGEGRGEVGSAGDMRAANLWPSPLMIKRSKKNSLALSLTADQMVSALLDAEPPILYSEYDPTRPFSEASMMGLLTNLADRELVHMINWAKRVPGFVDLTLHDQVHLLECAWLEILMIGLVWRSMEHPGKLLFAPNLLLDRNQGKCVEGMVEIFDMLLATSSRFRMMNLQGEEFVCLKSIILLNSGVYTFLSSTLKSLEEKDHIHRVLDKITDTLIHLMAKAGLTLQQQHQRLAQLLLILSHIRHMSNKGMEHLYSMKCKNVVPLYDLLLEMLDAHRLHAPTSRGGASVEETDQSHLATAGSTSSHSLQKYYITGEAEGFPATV
Summary of the method: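 Beta-lactamase FRET fluorescence is read after 2 hr at room temperature with LiveBLAzer B/G substrate. Before that, ER-alpha-bla HEK293 cells sit 4 hr after plating, then receive compound plus 17beta-estradiol and incubate 18 hr at 37C.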

[11] = qHTS assay to identify small molecule antagonists of the estrogen receptor alpha (ER-alpha) signaling pathway - cell viability counter screen (AID 743074; calls by dose curve;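 also: HEK293 cells carrying ER-alpha-UAS-bla reporter stimulated with 17beta-estradiol; nearly all actives have a fitted effect of over 45% in size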; also: potency is read from the fitted curve at half-maximal effect)
[12] = target: Estrogen receptor (Homo sapiens) (UniProt P03372); assay: qHTS assay to identify small molecule agonists of the estrogen receptor alpha (ER-alpha) signaling pathway (AID 743075; calls by dose curve;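 also: HEK293 GripTite cells with ER-alpha and UAS-driven beta-lactamase reporter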)
[13] = target: Estrogen receptor (Homo sapiens) (UniProt P03372); assay: qHTS assay to identify small molecule agonists of the estrogen receptor alpha (ER-alpha) signaling pathway using the BG1 cell line (AID 743079); also: nearly all actives have a fitted effect of over 20% in size; also: potency is read from the fitted curve at half-maximal effect
[14] = qHTS assay to identify small molecule antagonists of the estrogen receptor alpha (ER-alpha) signaling pathway using the BG1 cell line (AID 743080; calls by dose curve;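 also: BG1 cells stimulated with 17beta-estradiol alongside compound; nearly all actives have a fitted effect of over 25% in size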; also: potency is read from the fitted curve at half-maximal effect)
Summary of the method: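 BG1-Luc-4E2 cells (endogenous full-length ER-alpha, stable 4×ERE-luciferase) were starved 5 days in phenol-red-free medium with 10% charcoal-stripped FBS, plated 24 h, then given compound plus 17beta-estradiol for 21.5 h at 37 C; ONE-Glo luminescence read after 30 min.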

[15] = qHTS assay to identify small molecule antagonists of the estrogen receptor alpha (ER-alpha) signaling pathway using the BG1 cell line - cell viability counter screen (AID 743081);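 also: compound given together with 17beta-estradiol as the ER stimulus; nearly all actives have a fitted effect of over 45% in size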
Aromatase (Homo sapiens) = Aromatase (Homo sapiens) (UniProt P11511); assay: qHTS assay to identify aromatase inhibitors (AID 743083); also: nearly all actives have a fitted effect of over 55% in size; also: potency is read from the fitted curve at half-maximal effect
Chain of Aromatase (Homo sapiens) (P11511 whole entry, looked up): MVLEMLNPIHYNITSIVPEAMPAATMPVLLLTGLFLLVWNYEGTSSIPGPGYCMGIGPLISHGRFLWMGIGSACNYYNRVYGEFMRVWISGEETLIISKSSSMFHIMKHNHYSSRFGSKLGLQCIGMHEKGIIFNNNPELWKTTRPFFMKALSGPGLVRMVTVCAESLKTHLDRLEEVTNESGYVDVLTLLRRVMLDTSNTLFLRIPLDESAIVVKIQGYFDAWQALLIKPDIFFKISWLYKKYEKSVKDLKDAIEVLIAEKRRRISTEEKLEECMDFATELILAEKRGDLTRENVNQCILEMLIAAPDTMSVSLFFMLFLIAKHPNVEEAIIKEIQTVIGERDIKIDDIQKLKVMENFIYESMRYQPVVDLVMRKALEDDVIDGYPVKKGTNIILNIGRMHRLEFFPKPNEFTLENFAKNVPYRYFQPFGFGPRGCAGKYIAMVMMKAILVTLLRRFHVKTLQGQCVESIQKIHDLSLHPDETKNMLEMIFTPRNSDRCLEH

[16] = target: Androgen receptor (Homo sapiens) (UniProt P10275); assay: qHTS assay to identify small molecule antagonists of the androgen receptor (AR) signaling pathway (AID 743035; active = well fitted inhibition curve with a large enough effect in the signal ratio in the repeat runs, not every such curve was filed as active; the % refers to the signal ratio)
Chain of Androgen receptor (Homo sapiens) (P10275 whole entry, looked up): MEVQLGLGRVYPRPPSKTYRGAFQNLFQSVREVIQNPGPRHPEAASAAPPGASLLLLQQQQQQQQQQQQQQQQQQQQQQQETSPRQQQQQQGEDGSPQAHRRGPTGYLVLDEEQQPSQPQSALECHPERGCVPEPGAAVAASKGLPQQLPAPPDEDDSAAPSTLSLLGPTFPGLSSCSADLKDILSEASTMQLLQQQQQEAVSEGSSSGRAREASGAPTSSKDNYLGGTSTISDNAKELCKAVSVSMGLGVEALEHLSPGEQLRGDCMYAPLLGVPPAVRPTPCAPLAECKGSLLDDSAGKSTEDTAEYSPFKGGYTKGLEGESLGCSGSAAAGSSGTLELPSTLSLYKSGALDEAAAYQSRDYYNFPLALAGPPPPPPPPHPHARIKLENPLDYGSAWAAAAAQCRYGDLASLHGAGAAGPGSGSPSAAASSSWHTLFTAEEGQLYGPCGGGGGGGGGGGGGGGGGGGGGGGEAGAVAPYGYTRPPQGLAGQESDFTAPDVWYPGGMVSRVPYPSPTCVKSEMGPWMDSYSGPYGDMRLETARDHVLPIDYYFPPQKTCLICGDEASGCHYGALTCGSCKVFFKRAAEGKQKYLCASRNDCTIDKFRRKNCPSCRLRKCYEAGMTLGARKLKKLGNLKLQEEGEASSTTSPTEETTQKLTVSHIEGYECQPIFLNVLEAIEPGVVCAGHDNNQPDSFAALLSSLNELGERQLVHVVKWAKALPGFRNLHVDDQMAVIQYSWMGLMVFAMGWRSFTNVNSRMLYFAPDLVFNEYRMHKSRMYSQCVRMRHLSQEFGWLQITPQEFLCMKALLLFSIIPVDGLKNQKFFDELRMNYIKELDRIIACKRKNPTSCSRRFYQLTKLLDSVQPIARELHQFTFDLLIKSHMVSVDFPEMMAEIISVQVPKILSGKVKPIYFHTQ
Summary of the method: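 AR-bla HEK293 reporter cells; 4 h settle at 37C/5% CO2; compound + R1881 agonist, 16 h at 37C; LiveBLAzer B/G FRET substrate 2 h RT; fluorescence intensity read. qHTS format.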

[17] = target: Androgen receptor (Homo sapiens) (UniProt P10275); assay: qHTS assay to identify small molecule agonists of the androgen receptor (AR) signaling pathway (AID 743036; active = well fitted activation curve with a large enough effect in the signal ratio in the repeat runs, with a control signal flat, not every such curve was filed as active; the % refers to the signal ratio)
Summary of the method: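 Agonist activity was scored by beta-lactamase reporter fluorescence in stably transfected HEK293 cells exposed to compounds for 16 h at 37C and 5% CO2. Substrate loading took 2 h at room temperature.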

[18] = target: Androgen receptor (Homo sapiens) (UniProt P10275); assay: qHTS assay to identify small molecule agonists of the androgen receptor (AR) signaling pathway using the MDA cell line (AID 743040; also: nearly all actives have a fitted effect of over 20% in size); details: MDA-kb2 AR-luc cells, MMTV luciferase, 16 h; activity change: at 70.3 µM (top of the series), stronger effect = higher value
Summary of the method: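 Luciferase read-out, ONE-Glo, 30 min RT. Cells: MDA-kb2 AR-luc, MMTV promoter with AR and GR response elements. Compound exposure 16 h, 37C, 0% CO2, after 5 h pre-incubation. qHTS agonist mode.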

[19] = target: Androgen receptor (Homo sapiens) (UniProt P10275); assay: qHTS assay to identify small molecule antagonists of the androgen receptor (AR) signaling pathway using the MDA cell line (AID 743042; also: nearly all actives have a fitted effect of over 55% in size)
Summary of the method: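 MDA-kb2 breast carcinoma cells carrying MMTV-luciferase (AR/GR responsive) were co-treated with compounds and the agonist R1881 for 16 h at 37C. Inhibition read as ONE-Glo luminescence; CellTiter-Fluor fluorescence measured in parallel for cytotoxicity.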

| SMILES | Potency [1] | Potency [2] | Potency [3] | Potency [4] | Potency [5] | Potency [6] | Potency [7] | Potency [8] | Potency [9] | Potency [10] | Potency [11] | Potency [12] | Potency [13] | Potency [14] | Potency [15] | Potency (Aromatase (Homo sapiens)) | Potency [16] | Potency [17] | Potency [18] | Potency [19] |
| --- | --- | --- | --- | --- | --- | --- | --- | --- | --- | --- | --- | --- | --- | --- | --- | --- | --- | --- | --- | --- |
| COC(=O)c1sccc1S(=O)(=O)NC(=O)Nc1nc(C)nc(OC)n1 | inactive | inactive | inactive | inactive | inactive | inactive | inactive | inactive | inactive | inactive | inactive | inactive | inactive | inactive | inactive | inactive |  |  |  |  |
| O=C(Nc1ccc(Br)cc1)c1cc(Br)cc(Br)c1O | 3.45 µM (active) and 2.19 µM (active) | 21.7 µM (active) | inactive and 19.3 µM (active) | inactive and 19.3 µM (active) | inactive and 24.5 µM (active) and 9.77 µM (active) | inactive | 16.8 µM (active) and 5.43 µM (active) and 4.33 µM (active) | 8.41 µM (active) and 2.16 µM (active) and 1.93 µM (active) | inactive |  | 6.01 µM (active) and 4.35 µM (active) and 2.19 µM (active) | inactive |  | 15.4 µM (active) | inactive | inactive and 13.7 µM (active) |  |  |  |  |
| O=S(=O)(Oc1ccc(Cl)cc1)c1ccc(Cl)cc1 | inactive | inactive | inactive | inactive | inactive | inactive | inactive |  | inactive | inactive | inactive | inactive | inactive | inactive | inactive | inactive |  |  |  |  |
| CCCCN(CCCC)N=O | inactive | inactive | inactive | inactive | inactive | inactive | inactive | inactive | inactive | inactive | inactive | inactive | inactive | inactive | inactive | inactive |  |  |  |  |
| O=P(Oc1ccccc1)(Oc1ccccc1)Oc1ccccc1 | inactive | 54.2 µM (active) and 48.6 µM (active) | 60.8 µM (active) and 48.6 µM (active) | 38.4 µM (active) and 27.3 µM (active) | inactive | inactive | inactive | inactive | inactive | inactive | inactive | inactive | 6.08 µM (active) | inactive | inactive | inactive |  |  |  |  |
| Cc1ccc(N)c(N)c1 | inactive | 54.6 µM (active) and 17.2 µM (active) | 30.7 µM (active) and 21.7 µM (active) | 48.7 µM (active) and 21.7 µM (active) | inactive | inactive | 13.7 µM (active) and 24.3 µM (active) | 12.2 µM (active) and 19.3 µM (active) | inactive |  | inactive |  |  |  | inactive |  |  |  |  |  |
| O=C(O)CC[N+](=O)[O-] | inactive | 70.8 µM (active) and inactive | inactive | inactive | inactive | inactive | inactive | inactive | inactive |  | inactive |  |  |  | inactive | inactive | inactive | inactive | inactive | inactive |
